# Reference: PubChem BioAssay AID651821 (The Scripps Research Institute Molecular Screening Center, 2012)
# Out of some 370,000 compounds screened, about 4,700 (1.3%) were called active.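 The calls were made as follows: active = inhibition above the plate cutoff, the mean of all test compounds on that plate plus 3 SD (cut at about 35% in these data); inactive = the rest.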 Shown is part of a subset that was picked to be rich in actives.
# Experiment: binders of r(CAG) RNA repeats, primary screen, biochemical, fluorescence (AID 651821);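 also: 0% = DMSO alone and 100% = 100 µM mitoxantrone as full dye displacement; higher means more dye released from RNA so lower well fluorescence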
# Details: r(CAG) RNA repeat, TO-PRO-1 dye displacement fluorescence; at 3 µM; hits give high values
row,Structure (SMILES),inhibition
1,CC(Oc1ccc2c(-c3ccccc3)cc(=O)oc2c1)C(=O)NC(Cc1c[nH]c2ccccc12)C(=O)O (stereo not drawn),42.8% (active)
2,O=C(NCc1ccccc1)[C@H]1CCCN1C(=O)[C@@H]1CCCN1C(=O)c1ccc(Cl)cc1Cl,1.95% (inactive)
3,CCC(=O)OCCCN1C(=O)CCC12CCC(c1ccccc1)CC2 (stereo not drawn),-0.66% (inactive)
4,Cc1c(C)c2c(OCC(=O)N[C@@H](C(=O)O)c3ccccc3)cc3c(c2oc1=O)CCC(C)(C)O3,41.1% (active)
5,CCC(CO)Nc1cccc2c1S(=O)(=O)N(Cc1cn(Cc3ccccc3C(F)(F)F)nn1)Cc1ccccc1O2 (stereo not drawn),7.47% (inactive)
6,Cc1ccc(-c2nc(C3CCCN(S(=O)(=O)c4ccc(Br)s4)C3)no2)cc1 (stereo not drawn),5.63% (inactive)
7,C=CCn1c(N)cc(=O)nc1SCC(=O)Nc1cccc2ccccc12,3.99% (inactive)
8,CC(C)NC(=O)/C(C#N)=C\c1ccc(N(C)C)c(Br)c1,-7.35% (inactive)
9,Cc1ccc(C(=O)N(Cc2ccccn2)CC2CCCO2)cc1 (stereo not drawn),-0.73% (inactive)
10,COc1ccc(CSc2nnc(-c3cccc(C)c3)n2C)cc1,-0.02% (inactive)
11,CCCCC[C@@H]1C=C(C(=O)O)[C@H](c2ccc(C#N)cc2)N1S(=O)(=O)c1ccc(C)cc1,62.3% (active)
12,C=CC1=C(C(=O)O)N2C(=O)[C@@H](NC(=O)/C(=N/OCC(=O)O)c3csc(N)n3)[C@H]2SC1,50.2% (active)
13,FC(F)(F)c1cccc(Cn2ccc3ccc(-c4ccc5ccn(Cc6ccccc6)c5c4)cc32)c1,11% (inactive)
14,O=C(Nc1nnc(-c2ccccc2)o1)c1cccc(S(=O)(=O)N2CCOCC2)c1,8.5% (inactive)
15,O=C(NCc1ccccc1)[C@@H]1CCCN1C(=O)[C@@H](NS(=O)(=O)c1ccc(F)cc1F)C1CCCCC1,-1.8% (inactive)
16,Cc1cc(/C=C2/C(=N)N3C(=NC2=O)SN=C3S(C)(=O)=O)c(C)n1-c1ccccc1,58.3% (active)
17,Cc1cc(Br)cn2c(Cc3cccc(F)c3)c(-c3cccc(Br)c3)nc12,48.4% (active)
18,Cc1ccc2cc(/C=N/Nc3ccc(C(=O)O)cc3)c(Cl)nc2c1,41.6% (active)
19,CCCNC(=O)C1(C)CCN1C(=O)Cc1ccc(-c2ccccc2)cc1 (stereo not drawn),0.2% (inactive)
20,O=C(O)Cn1cnc2c(NCc3ccccc3)ncnc21,2.28% (inactive)

row,Structure (SMILES),inhibition
1,COC(=O)[C@]12C[C@H](CC(=O)NCCC(C)C)C(=O)N(CCc3ccc(OC)c(OC)c3)C1=C[C@H](C(C)(C)C)O[C@@H]2C,0.35% (inactive)
2,Cc1ccc(-c2csc(C(C#N)=C(O)CN3CCN(C(=O)c4ccco4)CC3)n2)cc1,42.8% (active)
3,Cc1noc(NS(=O)(=O)c2ccc(N3CC(O)=C(c4ccccc4)C3=N)cc2)c1C,2.76% (inactive)
4,COC(=O)[C@H](C(C)C)N1CCc2nnn(Cc3ccc(C)cc3)c2-c2ccccc2S1(=O)=O,-0.02% (inactive)
5,C[C@@H]1ON(C)[C@H]2C[C@H]3c4cc(N5CCOCC5)ccc4CCN3C[C@@H]12,0.67% (inactive)
6,NS(=O)(=O)c1ccc(NC(=S)NNC(=O)c2cccs2)cc1,-2.42% (inactive)
7,CC[C@H](C)[C@H]1CNC(=O)C(=O)N1CC1CCN(CCc2ccc(OC)c(OC)c2)CC1,3.94% (inactive)
8,CCn1cc(/C=C(\NC(=O)c2ccc(C)cc2)C(=O)NCCN2CCOCC2)c2ccccc21,-0.63% (inactive)
9,Cc1ccnc(NS(=O)(=O)c2ccc(NC(=O)c3oc4ccccc4c3C)cc2)n1,33.1% (inactive)
10,O=C(CC(O)(C(F)(F)F)C(F)(F)F)Nc1ccc(Cl)c(Cl)c1,4.89% (inactive)
11,O=C1[C@@H](c2ccccc2)[C@@H](c2ccccc2)N1c1ccccc1,2.62% (inactive)
12,COc1ccc(C(=O)c2c(C)oc3cc([N+](=O)[O-])c(O)c([N+](=O)[O-])c23)cc1,24.7% (inactive)
13,C/C(CC(=O)N1CCN(C=O)CC1)=N\NC(=O)c1ccc(Br)cc1,0.43% (inactive)
14,COc1ccc(Br)cc1/C=N/Nc1ccc(S(=O)(=O)Nc2ccccc2C(=O)O)cc1[N+](=O)[O-],70.1% (active)
15,CCOC(=O)N1CCN(C(=O)C[C@H]2C[C@@]3(C(=O)OC)C(=C[C@H](C(C)(C)C)O[C@@H]3C)N(Cc3ccc(Cl)cc3Cl)C2=O)CC1,7.87% (inactive)
16,CC(=O)c1ccc(Nc2nc(C(N)c3ccccc3)cs2)cc1 (stereo not drawn),6.98% (inactive)
17,Nc1nc(CSc2nnnn2-c2ccccc2)nc(Nc2ccccc2)n1,7.48% (inactive)
18,CCc1nnc(NC(=O)[C@@H](NC(=O)c2cccc(C)c2)C(C)C)s1,2.27% (inactive)
19,COC(=O)[C@]12C[C@H](CC(=O)NCc3ccc(OC)c(OC)c3)C(=O)N(Cc3ccccc3)C1=C[C@H](C(C)C)O[C@@H]2C1CC1,1.35% (inactive)
20,CSc1nnc(NC(=O)c2nc(S(=O)(=O)Cc3ccc(C)cc3)ncc2Cl)s1,42.9% (active)

row,Structure (SMILES),inhibition
1,CCOc1ccccc1C(=O)N1CCC[C@@H]1C(=O)N1CCC[C@H]1C(=O)NCc1ccccc1,-1.61% (inactive)
2,CC1(C)CC(=O)C=C(NCCN2CCNCC2)C1,-4.08% (inactive)
3,COC(=O)c1ccc(CN2C(=O)[C@]3(OCCC=C[C@H]3C)c3c(Br)cccc32)cc1,0.13% (inactive)
4,Cc1cc(=O)oc2c3c(cc(OCC(=O)N[C@H](C(=O)O)c4ccccc4)c12)OC(C)(C)CC3,33.1% (inactive)
5,O=C(NC(=S)Nc1ncccn1)c1ccccc1Br,-2.07% (inactive)
6,CCCCN(C(C)=O)c1ccc2c(c1)C1CC2CCN1Cc1ccccc1 (stereo not drawn),-3.96% (inactive)
7,CCN(CC(=O)Nc1cc(Cl)ccc1C)C(=O)Cn1c(=O)cnc2ccccc21,-5.99% (inactive)
8,COc1ccc(-n2c(COc3ccccc3)nnc2SCC(=O)Nc2ccc3c(c2)OCO3)cc1,3.35% (inactive)
9,COc1cc(NC(=O)C2CCCN(S(=O)(=O)c3ccc(C(C)(C)C)cc3)C2)cc(OC)c1 (stereo not drawn),9.76% (inactive)
10,Cc1ccc(-n2ncc3c(Nc4cccc(C(=O)O)c4)ncnc32)cc1,40.9% (active)
11,Cc1ccc(C2NC(C(=O)O)CS2)cc1 (stereo not drawn),0.84% (inactive)
12,CCc1nnc(NC(=O)CSc2nnnn2-c2cccc(C(C)=O)c2)s1,-0.71% (inactive)
13,Cn1c(CNc2nc(-c3ccccc3)cs2)nnc1SCC(=O)c1ccccc1,8.83% (inactive)
14,O=S1(=O)CC(N2CCN(CCO)CC2)CN1Cc1cn(Cc2cccc(Cl)c2)nn1 (stereo not drawn),1.81% (inactive)
15,Cc1noc(NS(=O)(=O)c2ccc(NC(=O)C34CCC(CC3)C4)cc2)c1C,2.57% (inactive)
16,COc1ccc(Cc2nnc(SCC(=O)Nc3ccc(C)c(Cl)c3)[nH]c2=O)cc1,70.4% (active)
17,O=C(COc1ccccc1)Nc1nonc1NC(=O)COc1ccccc1,8.22% (inactive)
18,Cc1ccc(C)c(-n2c(SCC(=O)O)nc3sc4c(c3c2=O)CCCC4)c1,27.1% (inactive)
